Reference: PubChem BioAssay (NCI)
About 83,000 compounds went through this panel and 20% of them were active in at least one assay; those are over-represented in the sample as a whole.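 Activity criterion: percent growth below 10, measured after cells in 96-well plates were exposed to a single compound concentration for 48 hours.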 Active and inactive are the calls of the source.

Legend:
Assay in all cases: NCI-60 one-dose screen, 48 h (100 = growth as untreated, 0 = no growth, -100 = all killed)
Conditions in all cases: 10 µM unless noted
HCT-15 colon = tested on: HCT-15 colon
HT29 colon = tested on: HT29 colon
SNB-75 CNS = tested on: SNB-75 CNS
SNB-19 CNS = tested on: SNB-19 CNS
U251 CNS = tested on: U251 CNS
PC-3 prostate = tested on: PC-3 prostate
SK-MEL-5 melanoma = tested on: SK-MEL-5 melanoma
UACC-62 melanoma = tested on: UACC-62 melanoma
LOX IMVI melanoma = tested on: LOX IMVI melanoma
SK-MEL-28 melanoma = tested on: SK-MEL-28 melanoma
SK-MEL-2 melanoma = tested on: SK-MEL-2 melanoma
EKVX NSCLC = tested on: EKVX NSCLC
SN12C renal = tested on: SN12C renal
UO-31 renal = tested on: UO-31 renal
TK-10 renal = tested on: TK-10 renal
ACHN renal = tested on: ACHN renal
A498 renal = tested on: A498 renal
CCRF-CEM leukemia = tested on: CCRF-CEM leukemia
MOLT-4 leukemia = tested on: MOLT-4 leukemia

Measured: growth

c1coc(CSc2ncnc3nc[nH]c23)c1
inactive: HCT-15 colon 101% | HT29 colon 110% | SNB-75 CNS 95.1% | SNB-19 CNS 86.2% | U251 CNS 102% | PC-3 prostate 90.1% | SK-MEL-5 melanoma 109% | UACC-62 melanoma 98.3% | LOX IMVI melanoma 89.2% | SK-MEL-28 melanoma 108% | SK-MEL-2 melanoma 105% | EKVX NSCLC 103% | SN12C renal 102% | UO-31 renal 86.5% | TK-10 renal 125% | ACHN renal 106% | A498 renal 90.8%

C=C1C(=O)O[C@H]2[C@H]1CC/C(COC(=O)c1cc(OC)c(OC)c(OC)c1)=C\CC[C@@]1(C)O[C@@H]21
active: HCT-15 colon -42.8% | HT29 colon -80.2% | U251 CNS 9.17% | SK-MEL-5 melanoma -23.8% | UACC-62 melanoma -50.7% | LOX IMVI melanoma -94.9% | SK-MEL-28 melanoma -36.5% | SK-MEL-2 melanoma -39.4% | EKVX NSCLC -70.6% | SN12C renal -5.94% | UO-31 renal -99% | TK-10 renal -64.4% | ACHN renal -87.7% | CCRF-CEM leukemia -22%
inactive: SNB-75 CNS 45.9% | SNB-19 CNS 30.5% | PC-3 prostate 18.6% | A498 renal 59.8%

CC(=O)O[C@@H]1[C@@H](OC(C)=O)[C@H](OC(C)=O)CO[C@H]1Nc1cccc2ccccc12
inactive: HCT-15 colon 94% | HT29 colon 84.2% | SNB-75 CNS 93.9% | SNB-19 CNS 105% | U251 CNS 105% | PC-3 prostate 90.8% | SK-MEL-5 melanoma 103% | UACC-62 melanoma 97.2% | LOX IMVI melanoma 88.8% | SK-MEL-28 melanoma 110% | SK-MEL-2 melanoma 82.3% | EKVX NSCLC 99.8% | SN12C renal 94.3% | UO-31 renal 62.4% | TK-10 renal 115% | ACHN renal 98.8% | A498 renal 101% | CCRF-CEM leukemia 71.7%

CC1(C)N=C(N)N=C(N)N1c1ccc(F)c(C(F)(F)F)c1
inactive: HCT-15 colon 45.8% | HT29 colon 19.3% | SNB-75 CNS 59% | SNB-19 CNS 44% | U251 CNS 47.2% | PC-3 prostate 34.3% | SK-MEL-5 melanoma 22.8% | UACC-62 melanoma 24.3% | LOX IMVI melanoma 21.4% | SK-MEL-28 melanoma 97.8% | SK-MEL-2 melanoma 54.4% | EKVX NSCLC 65.2% | SN12C renal 47.4% | UO-31 renal 41.8% | TK-10 renal 65.5% | ACHN renal 36% | A498 renal 93.1% | CCRF-CEM leukemia 20.8%

Nc1nc(Nc2ccc(OCc3cccc(F)c3)cc2)c2c(n1)[nH]c1ccc(O)cc12
active: HCT-15 colon -8.62% | HT29 colon -84.2% | SNB-75 CNS -63.5% | U251 CNS -91% | PC-3 prostate 4.64% | SK-MEL-5 melanoma -78.1% | UACC-62 melanoma -75.1% | LOX IMVI melanoma -96% | SK-MEL-28 melanoma -67.4% | SK-MEL-2 melanoma -63% | SN12C renal -69.3% | UO-31 renal -93.5% | TK-10 renal -9.4% | ACHN renal -26.8% | CCRF-CEM leukemia -9.7%
inactive: SNB-19 CNS 12.3% | EKVX NSCLC 10.5% | A498 renal 75.9%

COC(=O)c1oc2c(C(C)=O)c(OCCCN(C)C)ccc2c1C
active: CCRF-CEM leukemia -13.6%
inactive: HCT-15 colon 99.6% | HT29 colon 69.1% | SNB-75 CNS 91.3% | SNB-19 CNS 103% | U251 CNS 99.5% | PC-3 prostate 88.9% | SK-MEL-5 melanoma 103% | UACC-62 melanoma 98.8% | LOX IMVI melanoma 95% | SK-MEL-28 melanoma 110% | SK-MEL-2 melanoma 106% | EKVX NSCLC 187% | SN12C renal 109% | UO-31 renal 75.3% | TK-10 renal 90.8% | ACHN renal 107% | A498 renal 125% | MOLT-4 leukemia 85.8%

COc1ccc(C2CC(c3cc(Cl)c(C)cc3OC)=NN2c2ccc(S(N)(=O)=O)cc2)cc1OC (stereo not given)
inactive: HCT-15 colon 75.9% | HT29 colon 78.7% | SNB-75 CNS 83.6% | SNB-19 CNS 101% | U251 CNS 78.4% | PC-3 prostate 52.3% | SK-MEL-5 melanoma 84.6% | UACC-62 melanoma 65.1% | LOX IMVI melanoma 77.9% | SK-MEL-28 melanoma 108% | SK-MEL-2 melanoma 95.8% | EKVX NSCLC 80.6% | SN12C renal 87.4% | UO-31 renal 59.1% | TK-10 renal 113% | ACHN renal 84% | A498 renal 112%

O=C(Cn1c2ccccc2c2ccncc21)N/N=C/c1cc(O)c(O)c(O)c1
inactive: HCT-15 colon 105% | HT29 colon 103% | SNB-75 CNS 115% | SNB-19 CNS 93.9% | U251 CNS 101% | PC-3 prostate 102% | SK-MEL-5 melanoma 101% | UACC-62 melanoma 103% | LOX IMVI melanoma 96.9% | SK-MEL-28 melanoma 108% | SK-MEL-2 melanoma 98.9% | EKVX NSCLC 109% | SN12C renal 104% | UO-31 renal 98.6% | TK-10 renal 107% | ACHN renal 108% | A498 renal 97.5% | CCRF-CEM leukemia 112% | MOLT-4 leukemia 88.4%

S=c1n(CNc2ccc(Cl)nn2)nc(-c2cc(Cl)cc(Cl)c2Cl)n1/N=C/c1ccc(Cl)cc1
inactive: HCT-15 colon 117% | HT29 colon 118% | SNB-75 CNS 98.5% | SNB-19 CNS 102% | U251 CNS 86.9% | PC-3 prostate 82.6% | SK-MEL-5 melanoma 90.9% | UACC-62 melanoma 90.4% | LOX IMVI melanoma 94.5% | SK-MEL-28 melanoma 105% | SK-MEL-2 melanoma 84.1% | EKVX NSCLC 91.3% | SN12C renal 103% | UO-31 renal 80.8% | TK-10 renal 113% | ACHN renal 107% | A498 renal 121% | MOLT-4 leukemia 60.5%
active: CCRF-CEM leukemia -32.8%

Clc1ccc(CN2COc3c(ccc4cccnc34)C2)cc1Cl
inactive: HCT-15 colon 16.3% | HT29 colon 30.3% | SNB-19 CNS 18.5% | PC-3 prostate 27.9% | SK-MEL-28 melanoma 33.5% | SK-MEL-2 melanoma 11.8% | SN12C renal 19.4% | TK-10 renal 25.9% | A498 renal 52.8%
active: SNB-75 CNS 9.33% | U251 CNS 9.29% | SK-MEL-5 melanoma -1% | UACC-62 melanoma -38% | LOX IMVI melanoma 2.29% | EKVX NSCLC 1.43% | UO-31 renal -55.4% | ACHN renal 4.57% | CCRF-CEM leukemia -11.1%

Cn1c2ccccc2c2ssc(=S)c21
inactive: HCT-15 colon 92.1% | HT29 colon 110% | SNB-75 CNS 99.3% | SNB-19 CNS 100% | U251 CNS 96.2% | PC-3 prostate 101% | SK-MEL-5 melanoma 89.8% | UACC-62 melanoma 95.8% | LOX IMVI melanoma 91.9% | SK-MEL-28 melanoma 108% | SK-MEL-2 melanoma 92.8% | EKVX NSCLC 39.5% | SN12C renal 116% | UO-31 renal 84% | TK-10 renal 111% | ACHN renal 114% | A498 renal 86.1% | CCRF-CEM leukemia 116% | MOLT-4 leukemia 75.5%

O=C(CNc1cccnc1)Nc1ccc(C(=O)/C=C/c2ccc(Cl)cc2)cc1
inactive: HCT-15 colon 88.6% | HT29 colon 90% | SNB-75 CNS 87.8% | SNB-19 CNS 101% | U251 CNS 82.1% | PC-3 prostate 89.4% | SK-MEL-5 melanoma 91.1% | UACC-62 melanoma 84.9% | LOX IMVI melanoma 86% | SK-MEL-28 melanoma 96.4% | SK-MEL-2 melanoma 84.4% | EKVX NSCLC 95% | SN12C renal 88.7% | UO-31 renal 77.7% | TK-10 renal 106% | ACHN renal 101% | A498 renal 86.9% | CCRF-CEM leukemia 26.6%

CC(C)Cn1cnc2c3ccccc3nc(NCn3nc(-c4cc(Cl)cc(Cl)c4Cl)oc3=S)c21
inactive: HCT-15 colon 106% | HT29 colon 98.5% | SNB-75 CNS 90% | SNB-19 CNS 111% | U251 CNS 99% | PC-3 prostate 86.2% | SK-MEL-5 melanoma 85.3% | UACC-62 melanoma 90.1% | LOX IMVI melanoma 86.7% | SK-MEL-28 melanoma 110% | SK-MEL-2 melanoma 90.8% | EKVX NSCLC 89.1% | SN12C renal 98.5% | UO-31 renal 64.8% | TK-10 renal 108% | ACHN renal 97.6% | A498 renal 89.5%

O=c1c(-c2ccc3c(c2)OCO3)coc2c(CO)c(O)ccc12
active: SNB-75 CNS -5.16% | U251 CNS -92.6% | PC-3 prostate -52.4% | SK-MEL-5 melanoma 5.73% | UACC-62 melanoma -53.1% | LOX IMVI melanoma -43.6% | SK-MEL-2 melanoma -66.3% | EKVX NSCLC 3.55% | SN12C renal -3.58% | UO-31 renal -81.9% | TK-10 renal -15.2% | ACHN renal -30.5% | A498 renal -26.7% | CCRF-CEM leukemia 1.63%
inactive: HCT-15 colon 12.6% | HT29 colon 86.1% | SNB-19 CNS 13.5% | SK-MEL-28 melanoma 40.3% | MOLT-4 leukemia 90.3%

COc1cc(/C=C/C(=O)N2CCC=CC2=O)cc(OC)c1OC
inactive: HT29 colon 23.2% | SNB-75 CNS 75.7% | SNB-19 CNS 72.9% | U251 CNS 68.3% | PC-3 prostate 79.7% | SK-MEL-5 melanoma 73.8% | UACC-62 melanoma 40.8% | LOX IMVI melanoma 10.2% | SK-MEL-28 melanoma 56% | SK-MEL-2 melanoma 74.9% | EKVX NSCLC 57.1% | SN12C renal 45.1% | UO-31 renal 57.7% | TK-10 renal 38.7% | A498 renal 98.7% | CCRF-CEM leukemia 15% | MOLT-4 leukemia 42.1%
active: HCT-15 colon 1.7% | ACHN renal -7.71%

CC1=C2C(=C[C@@](C)(CO)[C@@H]2OC(=O)N(C)CCN(C)C(=O)OC(C)(C)C)C(=O)[C@](C)(O)C12CC2
inactive: HCT-15 colon 21% | SNB-75 CNS 79.9% | SNB-19 CNS 72.3% | U251 CNS 22.6% | PC-3 prostate 47.7% | SK-MEL-5 melanoma 76.7% | UACC-62 melanoma 84.2% | LOX IMVI melanoma 61.8% | SK-MEL-28 melanoma 82.3% | SK-MEL-2 melanoma 71.4% | EKVX NSCLC 78.5% | SN12C renal 73% | TK-10 renal 68.1% | A498 renal 97% | CCRF-CEM leukemia 74.6% | MOLT-4 leukemia 89.7%
active: HT29 colon 6.33% | UO-31 renal -60.4% | ACHN renal -52.5%

O=C(O)c1ccc2nc(-c3ccc(OCCCCCOc4ccc(-c5nc6ccc(C(=O)O)cc6[nH]5)cc4)cc3)[nH]c2c1
active: SK-MEL-5 melanoma 3.26% | TK-10 renal -2.6%
inactive: HCT-15 colon 74.3% | HT29 colon 51.4% | SNB-75 CNS 96% | SNB-19 CNS 59.6% | U251 CNS 96.4% | PC-3 prostate 90% | UACC-62 melanoma 53% | LOX IMVI melanoma 82% | SK-MEL-28 melanoma 46.9% | SK-MEL-2 melanoma 101% | EKVX NSCLC 113% | SN12C renal 62.2% | UO-31 renal 90.5% | ACHN renal 98.4% | A498 renal 53.6% | CCRF-CEM leukemia 76.1%
